Source: PubChem
Shown are actives, neighbours in structure and some others; about 2.2% of the full set was active somewhere.
Ba/F3 V617F tox: reduced viability of JAK2V617F-dependent Ba/F3 cells, primary screen, JAK2V617F inhibitor project, cell-based, Ba/F3 EpoR-JAK2V617F, luminescence | ATP luminescence | inhibition, % at 5.6 µM | actives 1.1% (n = 220,000) | AID 1446, 2008;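 active = inhibition above the campaign mean plus 3 SD over all tested compounds, cut at about 24% in these data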;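 also: cytokine-independent growth of Ba/F3 cells driven by EpoR plus mutant JAK2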
APP transl inh: inhibitors of APP translation via 5'UTR reporter, primary screen, APP 5'UTR luciferase, SH-SY5Y cells. AID 1285, 2008. inhibition, % at 2 µM. actives 0.82% (n = 190,000). SH-SY5Y APP 5'UTR-luciferase reporter, luminescence;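 active = inhibition above a set limit, derived from the sample mean plus 3 SD, cut at about 45% in these data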
aSyn 5UTR inh: MLPCN primary screen, SNCA 5' untranslated region; alpha-synuclein 5'UTR reporter, inhibitor activity; inhibition, % (tested at 7.5 µM); actives 0.82% (n = 300,000); in the data active = inhibition above about 60%;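 also: H4 neuroglioblastoma cells stably carrying SNCA 5'UTR luciferase fusion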
IEC-6 tox: cytotoxicity in IEC-6 intestinal epithelial cells, primary screen, cytotoxicity control for KLF5 inhibitor project, cell-based, luminescence | IEC-6 cytotoxicity, luminescence viability | inhibition, % at 5 µM | actives 0.78% (n = 290,000) | AID 1825, 2009; in the data active = inhibition above about 22%
KLF5 inh: KLF5 expression inhibitors, primary screen, DLD-1 cells, luminescence | DLD-1 KLF5 promoter-luciferase reporter | inhibition, % at 5 µM | actives 0.23% (n = 290,000);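 active = inhibition above a per-plate limit of that plate's mean compound inhibition plus 3 SD, cut at about 60% in these data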;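 also: higher means less KLF5 promoter-driven luciferase light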
BaF3 parental: parental Ba/F3 cell viability inhibition, counter-screen for JAK2V617F inhibitor project, murine pro-B, CellTiter-Glo luminescence; inhibition, % at 5.6 µM; CellTiter-Glo ATP luminescence; actives 1.1% (n = 220,000);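 active = inhibition above a per-campaign cutoff, the mean inhibition of all tested compounds plus 3 SD, cut at about 27% in these data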
Numbers stand for hits; n = inactive; x = not tested or not shown.

SMILES	Ba/F3 V617F tox	APP transl inh	aSyn 5UTR inh	IEC-6 tox	KLF5 inh	BaF3 parental
N=c1ccn(Cc2c(Cl)cccc2Cl)cc1	74.6	x	n	n	n	62.9
CCOC(=O)c1cnc(-n2nc(C)cc2C)nc1NNc1nc(-c2ccccc2)cc(-c2ccccc2)n1	n	n	82	n	n	n
O=C(OCCN1C(=O)c2cccc3c(N4CCOCC4)ccc(c23)C1=O)c1cc(Cl)cc(Cl)c1	n	88	x	n	n	n
CCCCCCCCOC(=O)C[N+](C)(C)C/C=C(/C)Cl	32	n	n	n	n	53
C[C@H]1O[C@H](O[C@H]2[C@H](O)[C@@H](O)[C@@H](O[C@H]3[C@H](O)[C@@H](O)C(O)O[C@@H]3CO)O[C@@H]2CO)[C@H](O)[C@@H](O)[C@@H]1N[C@H]1C=C(CO)[C@@H](O)[C@H](O)[C@H]1O (some centres undefined)	23.8	x	n	33.8	n	n
COc1ccc(N2CCN(S(=O)(=O)CCNC(=O)COc3cccc(OC)c3)CC2)cc1	x	x	n	n	n	x
CN(C)CCCn1cnc2c(c1=N)C(c1ccccc1)c1ccc3ccccc3c1O2 (centres undefined)	x	x	89.8	n	n	x
Cc1ccc[n+](C(C)C(=O)c2ccc(Cl)cc2)c1 (centres undefined)	x	x	n	n	n	x
CC(CCc1ccccc1)NC(=O)C1CCN(S(=O)(=O)N2CCOCC2)CC1 (centres undefined)	n	n	n	n	n	91
Clc1cccc(-c2nc(-c3ccccn3)no2)c1	n	n	93	n	n	n
COCc1cc(C)nc(OCC(=O)N/N=C/c2cc(C)n(-c3c(C)cccc3C)c2C)c1C#N	n	57	n	n	n	n
CCOC(=O)c1ccccc1-c1csc(N)n1	n	n	n	n	n	53
COc1cccc(CNC(=O)Cn2ccc3cc(S(=O)(=O)N4CCCCCC4)ccc32)c1OC	x	x	n	n	n	x
Cc1ccc(S(=O)(=O)/N=C2/C=C(Sc3ncn[nH]3)C(=O)c3ccccc32)c(C)c1	54	66	x	n	n	n
CC(=O)N=c1sccn1CC(O)c1ccc(Br)cc1 (centres undefined)	x	x	n	n	n	x
O=C(Nc1cc(S(=O)(=O)N2CCCCC2)ccc1O)c1ccccc1NS(=O)(=O)c1ccc(F)cc1	n	n	n	n	n	n
COc1c(Cl)cc(C(=O)NCc2ccco2)cc1Cl	x	x	n	n	n	x
O=C(COC(=O)CCSc1ccc(Cl)cc1)NCc1ccco1	n	n	n	n	n	n
COc1cc(C(=O)N2CCN(c3ccc(C)cc3C)CC2)cc(OC)c1OC	36.8	76.1	n	42.5	n	44.1
CCc1noc(C)c1C(=O)N(CCC(C)C)c1c(N)n(Cc2ccccc2)c(=O)[nH]c1=O	x	x	n	x	x	x
CCCCC#Cc1ccc2c(c1)COc1c3ccccc3nn1-2	x	x	n	x	x	x
O=c1oc(-c2ccccc2)nc2ccsc12	n	x	n	n	n	39.3
Cc1ccc(C)c(N(CC(=O)NC2CCCC2)C(=O)c2csnn2)c1	x	x	n	n	n	x
CCN(CC)CCCNc1ccc(-c2nnc(-c3ccc(OCC(C)C)cc3)o2)cn1	x	x	121	n	n	x
Clc1ccc(C2=C3CCCCn4c(-c5ccccc5)c[n+](c43)C2)cc1	n	n	n	n	n	n
SMILES	Ba/F3 V617F tox	APP transl inh	aSyn 5UTR inh	IEC-6 tox	KLF5 inh	BaF3 parental
Cc1ccc2nc(NC(=O)CSCC(=O)OCC(=O)c3ccccc3)sc2c1	n	n	62	n	n	n
O=C(O)c1cccc(NC(=S)NC(=O)c2ccncc2)c1	n	60	n	n	n	n
Cn1nc(-c2ccccn2)nc2c(=O)n(C)c(=O)nc1-2	98.9	59.3	93.6	99.3	105.1	105.4
Nc1ccc(-c2nc3ccccc3s2)cn1	x	x	n	n	n	x
Cn1cc(S(=O)(=O)Nc2cccc3ccccc23)c(=O)n(C)c1=O	x	x	n	n	n	x
Cc1cc(=O)[nH]c(N/N=C/c2cc(C)n(CC(F)(F)F)c2C)n1	76	x	n	n	n	32
COc1ccc(CNC(=O)C(c2ccco2)N(C(=O)c2snc(C(N)=O)c2N)c2cccc(OC)c2)cc1 (centres undefined)	x	x	n	n	n	x
NS(=O)(=O)Cc1noc2ccccc12	x	x	n	n	n	x
Cc1ccc(S(=O)(=O)ON2C(=O)c3ccccc3C2=O)c(C)c1	n	56	x	n	n	n
O=C(Nc1ccc2c(c1)OCCO2)c1ccccn1	n	n	88.0	n	n	n
N#CC(c1ccc(Cl)cc1)c1cccc(Cl)n1 (centres undefined)	n	n	n	n	n	48.1
CCN(C(=O)COC(=O)c1cc(=O)c2ccccc2o1)c1c(N)n(Cc2ccccc2)c(=O)[nH]c1=O	x	x	n	x	x	x
N#CC1=C(N)OC2=C(CCc3ccccc32)C1c1ccccc1 (centres undefined)	n	96.2	70.4	n	n	n
O=C(Nc1ccc(OCc2ccccc2Cl)cc1)c1cccnc1	x	x	90.3	n	n	x
COc1ccc(CCNC(=O)c2ccc3c(c2)OCCO3)cc1	n	n	n	n	n	n
COc1ccc(/C=C2/SC(=S)N(CCC(=O)O)C2=O)cc1	n	50	98	n	n	n
O=C(N/N=C/c1ccco1)c1ccc(Br)o1	n	n	n	n	n	96
CCNC(=S)Nc1ccc(Cc2nc3ccccc3[nH]2)cc1	x	x	n	n	n	x
CSc1ccc(C2NN=C(c3ccccc3)S2)cc1 (centres undefined)	x	x	68	x	x	x
O=C(CCc1ccccc1)Nc1ncc2c(n1)CCCC2=O	n	n	n	n	n	n
Cc1ccc(C)c(Cn2nc(-c3cc(C)ccc3C)ccc2=O)c1	x	x	n	n	n	x
CCCCOc1ccc(C(=O)C(CN2CCOCC2)c2ccccc2)cc1 (centres undefined)	n	n	n	n	n	n
COc1ccc(Cn2c(-c3ccc(Br)cc3)c[n+]3ccccc23)cc1	72.0	n	n	n	n	63.9
CCCCCCCCCCOC(=O)C[N+](C)(C)C/C=C(/C)Cl	67	n	n	n	n	59
CN(C)S(=O)(=O)N(CC(=O)Nc1ccc(F)c(F)c1)c1ccccc1	n	58.6	n	n	n	n
SMILES	Ba/F3 V617F tox	APP transl inh	aSyn 5UTR inh	IEC-6 tox	KLF5 inh	BaF3 parental
COc1ccc(/C=N/n2c(SC)nnc2-c2ccccc2)c(OC)c1OC	86	n	x	68	n	79
COc1cccc(Nc2nc(N)nc(CCl)n2)c1	n	x	n	n	n	n
O=C(Cn1ncc(Cl)c(Cl)c1=O)N1CCN(Cc2ccccc2)CC1	n	90.0	n	n	n	n
N#CC(c1ccc(Cl)cc1)c1ccc2c(C(F)(F)F)cc(C(F)(F)F)nc2n1 (centres undefined)	n	n	111.6	n	n	n
Nc1nc(CCl)nc(Nc2ccccc2)n1	n	n	n	n	n	n
O=C(Nc1c2c(nn1-c1ccccc1)CS(=O)C2)c1ccc2c(c1)OCO2 (centres undefined)	x	x	n	n	n	x
COc1ccccc1NC(=O)Cc1nnc(SCC(=O)c2ccc(F)cc2)n1C	x	x	n	n	n	x
COc1ccc(-c2csc(NC(=O)c3ccccc3NS(=O)(=O)c3ccc(F)c(F)c3)n2)cc1	99.7	n	73.6	57.6	77.8	102.7
Cc1ccc(C2C(C#N)=C(N)Oc3cc(N)ccc32)cc1 (centres undefined)	x	x	n	n	n	x
